Screens (PubChem)
Sampled rows, rich in hits. Any-hit rate of the full collection: about 3.6%.
Smad3 FoxH1 inh = inhibitors of human Smad3 transcription factor binding; inhibition, % at 25 µM; hit rate 0.29% among 88,000; AID 630; TR-FRET Smad3/Dy647-FoxH1 peptide binding, europium anti-His;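 active = compounds that reduce the energy-transfer binding signal between the protein and its labelled peptide by more than half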;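 note: 0% = Smad3 plus labelled peptide maximal FRET and 100% = peptide-only background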
ERa coact inh = ER-alpha (human) coactivator binding inhibition. hit rate 1.7% among 86,000. inhibition, % at 25.6 µM. AID 629. P03372. TR-FRET ER-alpha LBD / SRC-1 peptide, estradiol-bound; in the data active = inhibition above about 50%;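 note: 0% = receptor plus peptide control and 100% = peptide only without receptor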
ERa SRC1 pot = enhances coactivator binding to human estrogen receptor alpha. hit rate 1.3% among 86,000. P03372. TR-FRET ERalpha-LBD/SRC-Cy5 coactivator binding, 2 h; 100 = basal binding, no effect. coactivator binding (% of control), % at 25.6 µM; in the data active = activity above about 200%;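 note: binding measured in presence of low estradiol as agonist stimulus; 0% = peptide alone without receptor and 100% = receptor with peptide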
ERb coact inh = ER-beta (human) coactivator binding inhibition. Q92731. AID 633. TR-FRET ER-beta LBD / SRC1-Cy5 peptide binding; receptor agonist-loaded with 1 µM estradiol. inhibition, % at 25.6 µM. hit rate 1.3% among 86,000;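 active = compounds whose percent inhibition of the receptor-coactivator binding signal exceeds about 50% in the single-dose screen, limit read from the data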;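 note: 0% = receptor plus peptide wells without compound and 100% = peptide-only wells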
Target sequence (Q92731 whole entry, looked up, the tested form may be a part): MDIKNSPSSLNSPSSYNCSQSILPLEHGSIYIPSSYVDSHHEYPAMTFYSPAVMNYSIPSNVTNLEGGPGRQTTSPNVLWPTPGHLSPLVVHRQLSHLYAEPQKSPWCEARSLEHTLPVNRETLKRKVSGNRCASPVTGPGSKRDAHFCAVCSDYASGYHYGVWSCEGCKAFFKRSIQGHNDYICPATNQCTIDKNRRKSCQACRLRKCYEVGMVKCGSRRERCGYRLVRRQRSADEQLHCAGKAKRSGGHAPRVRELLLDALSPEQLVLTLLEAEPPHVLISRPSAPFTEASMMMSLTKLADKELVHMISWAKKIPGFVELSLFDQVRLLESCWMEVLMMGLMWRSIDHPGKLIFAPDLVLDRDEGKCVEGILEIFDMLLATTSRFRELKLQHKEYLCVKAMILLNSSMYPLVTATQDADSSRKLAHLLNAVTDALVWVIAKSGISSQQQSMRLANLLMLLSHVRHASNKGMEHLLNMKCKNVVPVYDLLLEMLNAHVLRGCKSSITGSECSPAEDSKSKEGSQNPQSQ
Candida biofilm = kills Candida albicans biofilms | C. albicans biofilm + clotrimazole, Alamar Blue | AID 834 | inhibition, % at 6 µM | hit rate 0.14% among 85,000;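 active = inhibition above 20%; inactive = inhibition below 20%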;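 note: preformed 24 hr biofilms exposed to compound for 48 hr; 0% = biofilm without compound and 100% = blank killed by clotrimazole plus chlorhexidine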
Numbers without * were called inactive; [ ] = dose if it differs, or a comment.

`CN(C)S(=O)(=O)c1ccc(C(=O)Nc2ccc(Cl)cc2)cc1` gave Smad3 FoxH1 inh 0, ERa coact inh 0, ERa SRC1 pot 113, ERb coact inh 64*[fluorescence artefact?] and Candida biofilm 6.
Screening CC(=O)N1CCN(c2ccccc2NC(=O)c2cc(Br)ccc2Cl)CC1 returned Smad3 FoxH1 inh 12, ERa coact inh 3, ERa SRC1 pot 65, ERb coact inh -1 and Candida biofilm 10.
For CCOc1nc(Nc2ccc(-c3nc4ccccc4o3)cc2)nc(N2CCOCC2)n1 the results were Smad3 FoxH1 inh 18, ERa coact inh 6, ERa SRC1 pot 137, ERb coact inh 2 and Candida biofilm 1.
`CCCNC(=O)c1ccc(-c2nc3ccccc3s2)s1` gave Smad3 FoxH1 inh 5, ERa coact inh 54*, ERa SRC1 pot 73, ERb coact inh 62* and Candida biofilm -2.
`COc1cc2c(cc1OC)C(C)N(C(=O)CCN1C(=O)C3C4C=CC(C4)C3C1=O)CC2` (centres undefined) gave Smad3 FoxH1 inh -10, ERa coact inh -6, ERa SRC1 pot 99, ERb coact inh 3 and Candida biofilm -3.
For CC(=O)O[C@H]1CC[C@@]2(C)C(=CC[C@@H]3[C@H]4CC[C@@H](c5cc(C(F)(F)F)n(C(C)=O)n5)[C@]4(C)CC[C@H]32)C1 the results were Smad3 FoxH1 inh -6.
For COc1ccc2nc3oc(C(=O)N4CCN(c5cccc(Cl)c5)CC4)cc3cc2c1 the results were Smad3 FoxH1 inh -11, ERa coact inh 62*[fluorescence artefact?], ERa SRC1 pot 113, ERb coact inh 35 and Candida biofilm 8.
Screening Cc1ccc(OCC(=O)N/N=C/c2ccco2)cc1 returned Smad3 FoxH1 inh 19, ERa coact inh -7, ERa SRC1 pot 95, ERb coact inh -2 and Candida biofilm 3.
Screening O=C(Nc1ccn(-c2ccccc2)n1)c1ccc(S(=O)(=O)N2CCCCCC2)cc1 returned Smad3 FoxH1 inh 1, ERa coact inh 2, ERa SRC1 pot 104, ERb coact inh 1 and Candida biofilm -5.
Screening CCOc1ccccc1NC(=O)N1CCC(NC(=O)c2cccc(C)c2)CC1 returned Smad3 FoxH1 inh 4, ERa coact inh 63*[fluorescence artefact?], ERa SRC1 pot 108, ERb coact inh 65*[fluorescence artefact?] and Candida biofilm 5.
CC(C)c1nnc(NC(=O)C2CCN(c3cnccn3)CC2)s1 was read as Smad3 FoxH1 inh -11, ERa coact inh 4, ERa SRC1 pot 110, ERb coact inh -4 and Candida biofilm 10.
For Nc1ccc(Nc2nc(-c3ccncc3)cs2)cc1 the results were Smad3 FoxH1 inh -5, ERa coact inh 23, ERa SRC1 pot 57, ERb coact inh 6 and Candida biofilm 2.
`COc1ccc(C2C(C(=O)OCC3CCCO3)=C(C)NC3=C2C(=O)CC(c2ccco2)C3)cc1O` (centres undefined) gave Smad3 FoxH1 inh -2, ERa coact inh 27, ERa SRC1 pot 103, ERb coact inh 17 and Candida biofilm -1.
For O=C(CSc1n[nH]c(-c2ccccc2)n1)c1ccc(O)c(O)c1 the results were Smad3 FoxH1 inh -4, ERa coact inh 67*[fluorescence artefact?], ERa SRC1 pot 49, ERb coact inh 77*[fluorescence artefact?] and Candida biofilm 2.
`Cc1ccc(S(=O)(=O)c2nc(-c3ccc(F)cc3)oc2SCC(=O)NCC2CCCO2)cc1` (centres undefined) gave Smad3 FoxH1 inh -68, ERa coact inh 39, ERa SRC1 pot 310*[fluorescence artefact?], ERb coact inh 15 and Candida biofilm 1.
For COc1ccc(-c2ccc(-c3noc(C)n3)c(OC)n2)cc1 the results were Smad3 FoxH1 inh 4, ERa coact inh 13, ERa SRC1 pot 152, ERb coact inh 9 and Candida biofilm 8.
For CNc1nnc(-c2cc3cc(Cl)ccc3oc2=O)s1 the results were Smad3 FoxH1 inh 50, ERa coact inh 66*, ERa SRC1 pot 183, ERb coact inh 49 and Candida biofilm -1.
`N=c1c(S(=O)(=O)c2ccccc2)cc2c(=O)n3ccccc3nc2n1Cc1ccco1` gave Smad3 FoxH1 inh -1, ERa coact inh 76*[fluorescence artefact?], ERa SRC1 pot 49, ERb coact inh 79*[fluorescence artefact?] and Candida biofilm 8.
Screening CC1=C(C#N)C(Nc2ccc(C)cn2)(C(F)(F)F)C(=O)N1 (centres undefined) returned Smad3 FoxH1 inh 6, ERa coact inh 5, ERa SRC1 pot 228*[fluorescence artefact?], ERb coact inh 12 and Candida biofilm 2.
`CCOC(=O)CCn1cc(F)c(=O)n(Cc2ccccc2)c1=O` gave Smad3 FoxH1 inh 2, ERa coact inh -5, ERa SRC1 pot 238*[fluorescence artefact?], ERb coact inh 2 and Candida biofilm 6.
For O=C(Nc1ccc2oc(-c3cccnc3)nc2c1)c1ccco1 the results were Smad3 FoxH1 inh -8, ERa coact inh 35, ERa SRC1 pot 67, ERb coact inh 26 and Candida biofilm 5.
For CC(C)CCSc1nc(N)c(C#N)cc1C#N the results were Smad3 FoxH1 inh 10, ERa coact inh 40, ERa SRC1 pot 391*[fluorescence artefact?], ERb coact inh 25 and Candida biofilm 12.
CCOc1ccc(-n2c(SCC(=O)Nc3nccs3)nc3c(c2=O)SCC3)cc1 was read as Smad3 FoxH1 inh -11, ERa coact inh 77*[fluorescence artefact?], ERa SRC1 pot 78, ERb coact inh 48 and Candida biofilm 2.
For CCn1c(SCC(=O)Nc2ccc3c(c2)oc2ccccc23)nnc1-c1ccc(N)cc1 the results were Smad3 FoxH1 inh -15, ERa coact inh 74*, ERa SRC1 pot 67, ERb coact inh 50*[fluorescence artefact?] and Candida biofilm 10.
Screening Cc1ccc(Cn2c(SCC(C)C)nc3c2c(=O)n(C)c(=O)n3C)cc1 returned Smad3 FoxH1 inh 7, ERa coact inh 12, ERa SRC1 pot 81, ERb coact inh -6 and Candida biofilm 10.
`CC1Cc2nc(SCC(=O)Nc3ccc4c(c3)OCO4)n(CCc3ccccc3)c(=O)c2S1` (centres undefined) gave Smad3 FoxH1 inh -6, ERa coact inh 1, ERa SRC1 pot 104, ERb coact inh 12 and Candida biofilm -2.
O=C(O)CSC1=NCCN1 was read as Smad3 FoxH1 inh 11, ERa coact inh 4, ERa SRC1 pot 110, ERb coact inh -6 and Candida biofilm 10.
Screening CCCC(=O)NC1C2CC3CC(C2)CC1C3 (centres undefined) returned Smad3 FoxH1 inh -17, ERa coact inh 83*[fluorescence artefact?], ERa SRC1 pot 99, ERb coact inh 2 and Candida biofilm 5.
COc1cccc(C(=O)Nc2ccc(NC(=O)C(C)(C)C)cn2)c1 was read as Smad3 FoxH1 inh -6, ERa coact inh 2, ERa SRC1 pot 96, ERb coact inh 0 and Candida biofilm -7.
CCCC(=O)Nc1cc(Cl)ccc1N1CCN(C(=O)CC)CC1 was read as Smad3 FoxH1 inh -5, ERa coact inh -9, ERa SRC1 pot 112, ERb coact inh -7 and Candida biofilm -3.
Cc1ccc(-c2nnc(-c3ccc(NC(=O)c4ccco4)cc3)o2)cc1 was read as Smad3 FoxH1 inh 12, ERa coact inh 22, ERa SRC1 pot 455*, ERb coact inh 12 and Candida biofilm 6.
`O=C(Nc1ccc(-c2nc3cccnc3s2)cc1)c1ccco1` gave Smad3 FoxH1 inh -6, ERa coact inh 56*[fluorescence artefact?], ERa SRC1 pot 156, ERb coact inh 41 and Candida biofilm 5.
Cc1ccc(NC(=O)CS(=O)CC(=O)N(c2ccc(C)cc2)C(C)C(=O)NC2CCCCC2)cc1 (centres undefined) was read as Smad3 FoxH1 inh 2, ERa coact inh -5, ERa SRC1 pot 105, ERb coact inh 9 and Candida biofilm 3.
